Data reported in PubChem BioAssay (NCATS).
Values joined by “and” are separate entries in the source; they are usually repeats but may differ in a detail not shown here. Equal values may be shown once. Results filed as inconclusive are left out. Where a structure was tested more than once in an assay, its records may differ in their call. Active and inactive are the calls of the source. Calls follow the shape of the dose curve; as a rule, active = well fitted inhibition curve with a large enough effect; inconclusive = small, poorly fitted or top-dose-only effect; inactive = flat fitted curve, though single readings scatter.

Target: Glutathione peroxidase 1 (Homo sapiens) (UniProt P07203)
Sequence (P07203 whole entry, looked up): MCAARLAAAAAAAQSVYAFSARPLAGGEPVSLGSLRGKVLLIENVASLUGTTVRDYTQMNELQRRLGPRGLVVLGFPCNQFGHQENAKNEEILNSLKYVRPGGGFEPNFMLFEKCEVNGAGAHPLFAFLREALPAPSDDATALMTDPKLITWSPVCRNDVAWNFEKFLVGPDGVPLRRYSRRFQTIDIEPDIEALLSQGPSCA
Assay: Primary qHTS Assay for Inhibitors of Recombinant Selenoprotein Glutathione Peroxidase 1 (GPX1) (AID 1845191)
Details: recombinant GPX1, GR-coupled NADPH fluorescence, 15 min; series mostly up to 48.8 µM; activity, negative = inhibition: at the top concentration
Summary of the method: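 Recombinant GPX1 (10 nM final) was preincubated with compound for 30 min at room temperature, then reacted with 1 mM GSH, 0.5 mM CHP, 0.5 mM NADPH and 100 nM glutathione reductase; NADPH fluorescence (340/450 nm) was read at 0 and 15 min.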
% is scaled to controls: 0 for no effect and ±100 for the full control effect; potency is read from the fitted curve at half-maximal effect.
Also: nearly all actives have a fitted effect of over 65% in size.

SMILES	Potency	outcome	activity, negative = inhibition
Cc1csc(N(C(=O)CSc2ccc(-c3ccccc3)nn2)C2CC2)n1	20.2 µM (active)	–	–
CC12CCC(OC3OC(CO)C(O)C(O)C3OC3OC(CO)C(O)C(O)C3O)CC1CCC1C2CCC2(C)/C(=C3/COC(=O)C3)CCC12O (stereo not drawn)	–	inactive [at 15.3 µM]	–
CCOc1nc(NC(=O)Cc2cc(OC)ccc2OC)cc(N)c1C#N	–	–	-3.06% (inactive)
C/C(=C\CO[C@@H]1O[C@H](CO[C@H]2OC[C@](O)(CO)[C@H]2O)[C@@H](O)[C@H](O)[C@H]1O)C(C)(C)O	–	inactive [at 27.7 µM]	–

Target: Phospholipid hydroperoxide glutathione peroxidase GPX4 (Homo sapiens) (UniProt P36969)
Sequence (P36969 whole entry, looked up): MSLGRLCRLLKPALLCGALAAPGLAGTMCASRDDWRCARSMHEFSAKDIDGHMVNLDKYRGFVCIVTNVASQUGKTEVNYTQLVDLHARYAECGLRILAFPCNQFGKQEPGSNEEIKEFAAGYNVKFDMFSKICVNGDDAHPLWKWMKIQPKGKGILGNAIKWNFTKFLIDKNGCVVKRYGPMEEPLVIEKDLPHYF
Assay: Primary qHTS Assay for Inhibitors of Recombinant Selenoprotein Glutathione Peroxidase 4 (GPX4) (AID 1845192)
Details: recombinant GPX4, GR-coupled NADPH fluorescence, 15 min; series mostly up to 50 µM; activity change, negative = inhibition: at the top concentration
Summary of the method: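 GR-coupled readout: 100 nM GR, 1 mM GSH, 0.5 mM NADPH; NADPH fluorescence (ex 340/em 450 nm) read at t=0 and after 15 min RT. GPX4 200 nM, preincubated 30 min with compound; substrate 0.5 mM CHP.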

SMILES	activity change, negative = inhibition	Potency	outcome
COc1ccc(-c2csc(NC(=O)[C@H]3CCCCN3S(=O)(=O)c3ccc(C)cc3)n2)cc1	-6.04% (inactive)	–	–
O=C(O)C1=CO[C@@H](O[C@@H]2O[C@H](CO)[C@@H](O)[C@H](O)[C@H]2O)[C@@H]2C(CO)=CC[C@H]12	–	inactive	–
C=C1C(=O)O[C@H]2/C=C(/C)[C@@H](OC(C)=O)C/C=C(\C)C[C@@H](OC(=O)/C(=C/C)COC(=O)/C(=C/C)CO)[C@@H]12	-5.8% [at 27.8 µM] (inactive)	–	–
Oc1ccc(-c2cnc3ccc(NCc4ccco4)nn23)cc1	-20.8% (inactive)	–	–
COC(=O)c1cc2c(C(F)(F)F)cc(-c3ccccc3)cc2n1O	-19.2% (inactive)	–	–
COc1cc(OC)c2c(=O)[nH]c(-c3cc(C)c(OCCO)c(C)c3)nc2c1	–	inactive	–
C=C1C(=O)OC2C1CCC1(C)C(O)CC=C(C)C21 (stereo not drawn)	-6.9% (inactive)	–	–
CO[C@H]1[C@@H](O)[C@H](O[C@H]2CC[C@@]3(C)C(CCC4C3CC[C@]35COC6(COC(=O)C6)C3CCC45O)C2)O[C@@H](C)[C@@H]1OC1OC(CO)C(OC2OC(CO)C(O)C(O)C2O)C(O)C1O (stereo partly drawn)	–	–	inactive [at 15.3 µM]
Fc1ccc(-c2cncc(CN3CCN(c4cccc5c4OCCO5)CC3)c2)cc1	-7.88% (inactive)	–	–
CC(C)C[C@H](C(=O)O)c1cc(-c2ccc(C(F)(F)F)cc2)cc(-c2ccc(C(F)(F)F)cc2)c1	-12.4% (inactive)	–	–
COc1cc(/C=C2\CC[C@H]3COC[C@@H](c4cc(F)c(F)c(F)c4)N3C2=O)ccc1-n1cnc(C)c1	-9.08% (inactive)	–	–
CC(C)(CNC(=O)c1cccc(-c2noc(C(F)(F)F)n2)c1)c1coc(-c2ccccc2)n1	-1.15% (inactive)	–	–
C=C1CC[C@@H]2[C@](C)(CO)[C@H](O)CC[C@@]2(C)[C@@H]1CC(=O)C1=CCOC1=O	-7.29% [at 27.8 µM] (inactive)	–	–
O=C(Nc1ccc(C(O)(C(F)(F)F)C(F)(F)F)cc1)c1ccc(C(F)(F)F)cc1	3.79% (inactive)	–	–
COC1=CC(=O)O/C1=C(/OC)[C@@H]1O[C@H]1c1ccccc1	-14.8% (inactive)	–	–
COc1ccc(C2(N(C)C(=O)c3ccc(NC(=O)c4ccco4)cc3)CCOCC2)cc1	-21.3% (inactive)	–	–
C[C@@H]1CC[C@]2(C(=O)O)CC[C@]3(C)C(=CCC4[C@@]5(C)CC[C@H](O)[C@](C)(C(=O)O)C5CC[C@]43C)C2[C@]1(C)O (stereo partly drawn)	-22% [at 27.8 µM] (inactive)	–	–
CN(C)c1ccnc2sc3c(=O)n(N4CCCCCC4)cnc3c12	-2.46% (inactive)	–	–
COCCCNC(=O)c1ccc(Cn2c(=O)c3ccccc3n(Cc3ccc(C(C)C)cc3)c2=O)cc1	0.193% (inactive)	–	–
O=C(Nc1ccc(Cl)cc1)c1ccccc1NCc1ccncc1	-7.29% (inactive)	–	–

SMILES	activity change, negative = inhibition	Potency	outcome
C[C@@H]1C[C@H]2O[C@@]3(O[C@@H]2C(C)(C)O)C(O)[C@@]2(C)C4CCC5C(C)(C)[C@@H](O[C@H]6OC[C@H](O)[C@@H](O)[C@@H]6O)CC[C@@]56C[C@@]46CC[C@]2(C)C13 (stereo partly drawn)	-12.2% [at 15.3 µM] (inactive)	–	–
CC(=O)C=C=C1C(C)(C)CC(O)CC1(C)O[C@@H]1O[C@H](CO[C@H]2OC[C@](O)(CO)[C@H]2O)[C@@H](O)[C@H](O)[C@H]1O (stereo partly drawn)	-10.3% [at 27.8 µM] (inactive)	–	–
Nc1ncnc2c1c(-c1ccc(Cl)cc1)nn2-c1cccc(-c2cnnn2Cc2cccc(-c3ccccc3)c2)c1	–	–	inactive
Cc1nc(C(=O)N2CCC[C@H]2Cc2nnc(-c3ccccc3)o2)c(-c2ccccc2F)s1	14.5% (inactive)	–	–
COc1cc2ncnc(Nc3cccc(I)c3)c2cc1OC	1% (inactive)	–	–
C=C1C(=O)O[C@@H]2[C@H]1CC(=O)[C@H](C)[C@@](O)(C(=O)/C=C/C)[C@H]2OC(=O)C(C)CC (stereo partly drawn)	–	–	inactive [at 27.8 µM]
CCC(CC)(NC(=O)C(C)C)C(=O)N[C@@H](CCCN=C(N)N)C(=O)NC1(C(=O)NC(c2ccc(F)cc2)c2ccc(F)cc2)CCCC1	-9.89% (inactive)	–	–
C=C1CCC2C(C)(C)CCCC2(C)C1CC/C(C)=C\CO (stereo not drawn)	–	–	inactive
CCc1ccccc1OC[C@@H](O)CN[C@H]1CCCc2ccccc21	7.05% (inactive)	–	–
COc1cc(-c2nc(N[C@H](CO)Cc3ccccc3)ccc2C(=O)NCCOc2ccccc2)cc(OC)c1OC	4.53% (inactive)	–	–
CC(C)(C)Sc1c(CC(C)(C)C(=O)O)n(Cc2ccc(Cl)cc2)c2ccc(OCc3ccc4ccccc4n3)cc12	–	inactive and 8.06 µM (active)	–
CC(=O)O[C@H]1CC2C(COC(=O)CC(C)C)=CO[C@@H](OC(=O)CC(C)C)C2[C@]12CO2 (stereo partly drawn)	-4.9% [at 27.8 µM] (inactive)	–	–
O=C1COc2nccc(-c3ccccc3F)c2CN1Cc1cc(C(F)(F)F)cc(C(F)(F)F)c1	-13.9% (inactive)	–	–
CC(C)(O)c1ccn2c(-c3ccc(F)c(-c4ccc(F)cc4C#N)c3)cnc2c1F	-4.21% (inactive)	–	–
C[C@@H](Nc1ncnc2[nH]c(-c3ccc(O)cc3)cc12)c1ccccc1	-21% (inactive)	–	–
Cc1csc(N(C(=O)CSc2ccc(-c3ccccc3)nn2)C2CC2)n1	-5.55% (inactive)	–	–
CC12CCC(OC3OC(CO)C(O)C(O)C3OC3OC(CO)C(O)C(O)C3O)CC1CCC1C2CCC2(C)/C(=C3/COC(=O)C3)CCC12O (stereo not drawn)	–	–	inactive [at 15.3 µM]
CCOc1nc(NC(=O)Cc2cc(OC)ccc2OC)cc(N)c1C#N	-9.69% (inactive)	–	–
C/C(=C\CO[C@@H]1O[C@H](CO[C@H]2OC[C@](O)(CO)[C@H]2O)[C@@H](O)[C@H](O)[C@H]1O)C(C)(C)O	1.73% [at 27.8 µM] (inactive)	–	–
